From the supplement of paper PMC7411640
Counter-ions that a name gives are not always drawn.

Test system: MDA-MB-468
Test: phospho-S6 immunofluorescence (DAPI-normalised), per-plate z-score; higher = higher phospho-S6 signal (less pathway suppression)
Settings: 24 h
Experimental: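 GPCR-targeted compound library (MedChemExpress HY-L006) tested on MDA-MB-468 PTEN-null TNBC cells in 384-well plates at 0.1, 1 or 10 uM, combined with vehicle, GDC0941 450 nM or lapatinib 1 uM, for 24 h. Phospho-S6 (S240/244) immunofluorescence normalised to DAPI and expressed as a per-plate z-score; values are the mean of biological triplicates.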

| SMILES | phospho-S6 immunofluorescence (z-score) (co-treatment: GDC0941 450 nM) | phospho-S6 immunofluorescence (z-score) (co-treatment: lapatinib 1 uM) | phospho-S6 immunofluorescence (z-score) (co-treatment: vehicle) |
| --- | --- | --- | --- |
| CNC(C)Cc1ccccc1OC (centres undefined) [Methoxyphenamine (Hydrochloride)] (compound 10 µM) | 0.57 | -0.2 | 0.23 |
| CN1CCC(c2c[nH]c3ccc(O)cc23)CC1 (compound 10 µM) | 0.22 | 0.55 | 0.06 |
| C[N@+]1(CC2CC2)CC[C@]23c4c5ccc(O)c4O[C@H]2C(=O)CC[C@@]3(O)[C@H]1C5 [Methylnaltrexone (Bromide)] (compound 10 µM) | 0.46 | 0.44 | -0.66 |
| Oc1ccc2c3c1O[C@H]1c4[nH]c5ccccc5c4C[C@@]4(O)[C@@H](C2)N(CC2CC2)CC[C@]314 [Naltrindole (hydrochloride)] (compound 10 µM) | -1.12 | -5.41 | -1.21 |
| CC(C)C[C@H](NC(=O)[C@H](Cc1ccccc1)NC(=O)CNC(=O)[C@@H](C)NC(=O)[C@@H](N)Cc1ccc(O)cc1)C(=O)O [[D-Ala2]leucine-enkephalin] (compound 10 µM) | -0.29 | 0.01 | 1.34 |
| CCN(CC)C(=O)c1ccc(C2=CC3(CCNCC3)Oc3cccc(O)c32)cc1 (compound 10 µM) | 0.32 | -0.78 | 0.88 |
| CNCC(=O)c1ccc(O)c(O)c1 [Adrenalone (hydrochloride)] (compound 10 µM) | 0.18 | 1.2 | 0.39 |
| O=C(O[C@H]1C[C@H]2CC[C@@H](C1)[N+]21CCCC1)C(O)(c1ccccc1)c1ccccc1 [Trospium (chloride)] (compound 10 µM) | -0.76 | 0.26 | -1.07 |
| Cc1cccc(C(C)c2c[nH]cn2)c1C (centres undefined) [Medetomidine (hydrochloride)] (compound 10 µM) | 0.08 | 0.79 | 0.41 |
| O=C(O[C@H]1CN2CCC1CC2)N(Cc1cc(F)c(F)c(F)c1)c1cccc(F)c1 [Tarafenacin (D-tartrate)] (compound 10 µM) | 0.34 | -1.58 | 1.05 |
| CN1[C@@H]2CC[C@H]1C[C@@H](OC(=O)[C@H](CO)c1ccccc1)C2 [L-Hyoscyamine] (compound 10 µM) | 0.17 | 0.67 | 0.91 |
| CC[N+](C)(CC)CCOC(=O)C(O)(c1ccccc1)c1ccccc1 [Methylbenactyzium Bromide] (compound 10 µM) | -0.26 | -0.59 | -0.57 |
| CN(C)CCN(C)CCc1ccc(Cl)c(Cl)c1 [BD-1047 (dihydrobromide)] (compound 10 µM) | 0.39 | -1.41 | -0.85 |
